An excerpt weighted towards active compounds, which were near 8.9% of everything screened.
D3 ag: activates the human D3 dopamine receptor; P35462; D3R DiscoveRx beta-arrestin cells, luminescence, 90 min; max activation, %; hit rate 0.58% among 410,000; in the data active means max activation above about 30%; further: 0% is about no effect
Target sequence (P35462 whole entry, looked up): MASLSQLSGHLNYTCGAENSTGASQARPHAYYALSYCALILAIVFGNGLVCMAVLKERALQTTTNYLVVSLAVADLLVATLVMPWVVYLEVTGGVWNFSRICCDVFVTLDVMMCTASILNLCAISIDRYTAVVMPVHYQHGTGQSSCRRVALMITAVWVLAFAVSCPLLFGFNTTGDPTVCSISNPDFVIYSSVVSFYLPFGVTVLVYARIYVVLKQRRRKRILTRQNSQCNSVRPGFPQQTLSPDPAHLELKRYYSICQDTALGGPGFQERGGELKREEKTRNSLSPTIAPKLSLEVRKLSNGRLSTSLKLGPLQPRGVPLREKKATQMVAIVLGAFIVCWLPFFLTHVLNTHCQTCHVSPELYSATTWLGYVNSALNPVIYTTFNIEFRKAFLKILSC
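Cells at 1500/well, incubated overnight, then treated with pinned compounds (dopamine as control) for 90 min at 37 degrees C. DiscoveRx reagent added for 30 - 60 minutes at room temperature; luminescence read.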
SW480 rerep: DNA re-replication induction in SW480 cells | hit rate 1.8% among 340,000 | SW480 DNA re-replication, Hoechst DNA content imaging, 48 h | AID 624297 | Potency, µM (highest dose often 46.1 µM), for the others: at the top dose re-replication activation, actives largely listed as activators; further: potency means the concentration at half of the fitted maximal effect; % of control where 0% means no effect; nearly all actives have a fitted effect of over 55% in size
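Per well, 250 cells were exposed to pinned compound for 48 hr. Nuclear DNA was visualised with Hoechst (40 min, 37 C) and total object intensity recorded by fluorescence scanning.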
MCF10A rereplic: inducers of DNA re-replication in MCF 10A breast cells; MCF 10A DNA re-replication, Hoechst nuclear intensity, 48 h; Potency, µM (doses to about 46.1 µM), for the others: at the highest dose activity, positive = re-replication, usual class: activators; hit rate 2.9% among 350,000; AID 624296; further: potency means the concentration at half of the fitted maximal effect; % of control where 0% means no effect; nearly all actives have a fitted effect of over 50% in size
D3 antag: antagonists of human D3 dopamine receptor. max response, negative = inhibition, %. D3R cells, DiscoveRx beta-arrestin luminescence, antagonist mode; stronger effect = lower value. AID 652054. hit rate 2.5% among 360,000; in the data active means max response below about -50%; inconclusive means no clear call, values can overlap the other calls; further: on the % scale 0 is the no-effect control and ±100 the full control effect
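Cells plated overnight at 1500 cells/well, then exposed to library compounds with dopamine controls for 90 minutes at 37 degrees C. DiscoveRx reagent added for 30–60 minutes at room temperature; luminescence read, quantitative HTS format.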
KB-3-1 tox: KB-3-1 parental cell cytotoxicity. KB-3-1 viability, CellTiter-Glo ATP luminescence, 72 h. hit rate 1.4% among 400,000. Potency, µM (top dose mostly 46.1 µM), hits mostly cytotoxic; further: potency means the concentration at half of the fitted maximal effect; on the % scale 0 is the no-effect control and ±100 the full control effect; nearly all actives have a fitted effect of over 60% in size
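KB-3-1 parental drug-naive adenocarcinoma cells in DMEM/10% FBS, incubated 72 h at 37 C with pin-transferred compounds across a concentration series. Viability by CellTiter-Glo luminescence; concentration-response curves fitted after normalization.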
KB-V1 cytotox: KB-V1 MDR subline cytotoxicity. AID 1347076. KB-V1 MDR cells viability, CellTiter-Glo, 72 h. Potency, µM (series often up to 46.1 µM), usual class: cytotoxic. hit rate 3.4% among 400,000; further: potency means the concentration at half of the fitted maximal effect; on the % scale 0 is the no-effect control and ±100 the full control effect; nearly all actives have a fitted effect of over 60% in size
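Readout: CellTiter-Glo luminescence, 10 min after addition. Cells: KB-V1 MDR subline, 72 h at 37 degrees C with compound. Analysis: corrected, normalized data fitted to concentration-effect curves.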
The depositor's hits bear a star; i = inactive; ? = inconclusive; · = no result shown; ! = not confirmed by another sample; [ ] = dose if it differs, or a comment. Unless noted, the call rests on the fitted dose curve; in most records, active means well fitted curve in the direction sought with a large enough effect; inconclusive means small, poorly fitted or top-dose-only effect, or another doubt; inactive means no such curve, though single readings can be large; an effect the other way counts as inactive or inconclusive.

SMILES	D3 ag	SW480 rerep	MCF10A rereplic	D3 antag	KB-3-1 tox	KB-V1 cytotox
CCOc1cc(S(=O)(=O)n2cc(-c3ccc(F)cc3)c(N)n2)cc(OCC)c1OCC	4	?	15%	0	?	16µM*
Cc1ccc(NC(=S)C2=C(O)c3ccccc3N(C)S2(=O)=O)cc1	-3	-4%	9%	-73*	i	i
COc1ccc(-c2c(C)sc(NC(=O)c3ccnn3C)c2C#N)cc1	55*	-330%	20%	98	10µM*	?
Nc1ncc(S(=O)(=O)NCc2ccc(Cl)cc2)cn1	9	·	·	·	·	·
CCOc1ccccc1NS(=O)(=O)c1ccc2oc(=O)c3ncn(C)c3c2c1	-26	·	·	·	i	i
CCC(C)NC(=O)Nc1ccc(Br)cc1 (centres undefined)	-12	-8%	1%	-23	i	i
O=C1C=C(c2ccc3[nH]ccc3c2)C[C@@H](c2ccc(Cl)cc2)C1	1	23%	10µM*	?	i	i
Cc1cccnc1C(NC(=O)C1CCN(CCCc2ccccc2)CC1)c1ccc(F)cc1 (centres undefined)	-20	·	·	-70*	i	i
Cc1ccc(NC(=O)c2cc(S(=O)(=O)N3CCCC(C)C3)cn2C)c(Br)c1 (centres undefined)	9	·	·	·	i	i
Cc1ccc(C(=O)NCCc2ccc(S(N)(=O)=O)cc2)cc1-n1cnc2cccnc21	6	·	·	·	i	i
COc1cc(CN(C)CCc2ccccn2)cc(OC)c1OC	-6	0%	-6%	15	i	i
COc1cc(NC(=O)CN2Cc3ccccc3C2=O)cc(OC)c1OC	8	·	·	·	i	i
COC(=O)c1ccc(OCCN2CCCCCC2)cc1	-13	0%	0%	-27	?	i
COCc1c(C(=O)N2CCN(Cc3nc4ccccc4s3)CC2)oc2ccccc12	7	2%	15%	25	i	23µM*
COc1ccccc1-n1c(=O)oc2ccc(Cl)cc2c1=O	7	15%	6.5µM*	12	?	?
O=C(Cn1c(=O)n(-c2ccccc2)c(=O)c2ccc(C(=O)NCc3ccc4c(c3)OCO4)cc21)Nc1ccc(Br)cc1F	-10	·	·	·	i	i
COc1cccc(Cn2ncc3c4sc(SC)cc4n(C)c3c2=O)c1	·	·	·	·	i	i
COc1ccc(OC)c2c1C(=O)c1ccccc1C2=O	-1	2%	11%	14	i	i
CC(C)c1nn2c(=O)cc(COC(=O)c3cccc(NC(=O)CCc4ccccc4)c3)nc2s1	8	·	·	·	·	·
CCS(=O)(=O)N1CCc2cc(C(=O)NCc3ccccc3OC)ccc21	3	·	·	·	i	i
Cc1ccc(-n2nc(C)c3c(C(=O)OCC(=O)N(C)C4CCS(=O)(=O)C4)cc(-c4ccccc4)nc32)cc1 (centres undefined)	2	4%	21µM*!	-3	i	i
COC(=O)c1sc(NC(=O)CSc2nnc(C(C)C)n2C)nc1C	0	-4%	-1%	-10	i	i
Cc1cccc(C(=O)c2cnc3ccccc3c2-c2ccccc2)c1	3	7%	23µM*	28	i	?
COc1ccc(/C=C/C(=O)Nc2ccccc2)cc1OC	6	-9%	-1%	12	i	i
CN1CCc2c(sc(NC(=O)c3ccc([N+](=O)[O-])o3)c2C(N)=O)C1	-14	1.5µM*	?	-56*	?	?
SMILES	D3 ag	SW480 rerep	MCF10A rereplic	D3 antag	KB-3-1 tox	KB-V1 cytotox
CCCCCc1c(C)nc(N2CCc3ccccc3C2)[nH]c1=O	-5	-7%	5%	-12	i	i
CC1Cc2cc(/C(O)=C3/C(=O)C(=O)N(CCCn4ccnc4)C3c3ccc(Br)cc3)ccc2O1 (centres undefined)	-2	-4%	-6%	3	i	i
COc1ccc(-c2nc3ccc(Cl)cn3c2NC2CCCCC2)cc1SC1CCCCC1	13	-1%	16µM*	1	?	i
COc1ccc(C(=O)NCc2ccc3c(c2)CCN3C(=O)c2ccncc2)cc1	-5	·	·	·	i	i
Cc1c(C(=O)N2CCN(CC(=O)Nc3ccccc3Cl)CC2)oc2ccc(Br)cc12	2	-11%	23µM*	8	i	i
CCCCNc1nc2ccccc2n1CC(=O)Nc1c(C)cccc1CC	12	-2%	?	-9	i	?
Cc1ccc(NC(=O)C(c2ccccc2)c2ccccc2)c(O)c1	17	-32%	5%	15	i	i
CCOC(=O)C1(Cc2ccc(Cl)cc2)CCN(C(=O)CCc2ccncc2)CC1	-5	?	19%	6	i	4.1µM*
Cc1ccc(NC(=O)c2nc(C)n(-c3ccc([N+](=O)[O-])cc3)n2)cc1	-11	-3%	1%	12	i	12µM*
CCOc1ccc(S(=O)(=O)n2cc(-c3ccccc3)c(N)n2)cc1	4	-1%	-6%	9	i	i
Cc1cc(=O)oc2cc(OCCCC[n+]3ccccc3)ccc12	-13	0%	10%	-25	i	i
O=C(NCc1ccccc1)C(=O)NCC(c1ccco1)S(=O)(=O)c1ccccc1 (centres undefined)	-9	·	·	·	·	·
CC1CCN(Cc2c(C(=O)N3CCc4ccccc4C3)nc3ccc(Cl)cn23)CC1	-19	-4%	-11%	-89*	i	i
O=C(COc1ccc(F)cc1)c1ccc2c(c1)CCCC2	-12	1%	10µM*	-2	i	i
COc1ccc(-c2cc(=O)c3cc(OC)ccc3o2)cc1	5	-10%	-9%	10	i	i
CN(Cc1ccccc1)C1=CC(=[N+]2CCCCC2)CC(C)(C)C1	2	24%	?	-12	?	i
O=C1NC2c3c(Cl)sc(Cl)c3C(=O)C2O1 (centres undefined)	2	?	7.3µM*	-26	i	?
Oc1c(Cl)cc(Cl)cc1C=Nc1ccc(Br)cc1	-16	-2%[9.22 µM]	16%	37	i	?
COc1cccc(-n2nnnc2SCC(=O)Nc2nc3c(s2)CCCC3)c1	-12	1%	?	0	i	i
CCc1nn(CC(=O)N2CCN(c3cccc(OC)c3)CC2)c(=O)c2cc3occc3n12	-5	·	·	·	i	i
COc1cccc(OC)c1C(=O)Nc1cc(C)nn1-c1nc2ccccc2[nH]1	-4	?	?	1	15µM*	3.3µM*

Source: PubChem BioAssay (National Center for Advancing Translational Sciences (NCATS))
